Bioassay records (PubChem)
A549 tox: Nrf2 qHTS screen for inhibitors: counterscreen for cytotoxicity. Potency, µM (highest dose often 46 µM), for the others: at the highest dose activity change, negative = cytotoxicity, most hits filed as inhibitors. A549 ARE-Fluc cells, CellTiter-Fluor viability, 18-24 h. hit rate 0.16% among 390,000; note: % is set by controls: 0 for no effect and ±100 for the full control effect
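Cytotoxicity counterscreen: CellTiter-Fluor fluorescence was measured in A549 ARE_Fluc cells after 18-24 h of compound exposure in a concentration series. The subsequent BugLite luminescent read reports ARE-luciferase activity.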
Nrf2 inh: Nrf2 qHTS screen for inhibitors; Potency, µM (doses to about 46 µM), for inactives: at the top dose activity change, negative = inhibition, usual class: inhibitors; A549 ARE-Fluc reporter, luciferase luminescence, 18-24 h; hit rate 2.1% among 360,000; AID 504444, 2011; note: % is set by controls: 0 for no effect and ±100 for the full control effect; nearly all actives have a fitted effect of over 60% in size
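A549 ARE_Fluc cells (5000/well, 5% FBS OPTI-MEM) pre-incubated 2 h, then treated with compounds 18-24 h at 37C/5% CO2 in concentration-response. CellTiter-Fluor viability read first; BugLite luciferase luminescence after 15 min at room temperature gives Nrf2 activity.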
TGFb SMAD3 inh: qHTS for Inhibitors of TGF-b; hit rate 1.2% among 410,000; HepG2 CAGA-GFP TGF-b/SMAD3 reporter, GFP fluorescence, 18 h; TGF-beta stimulated, 500 pg/mL final; Potency, µM (titrated, usually from 46.1 µM), for inactives: top-dose activity, negative = inhibition, hits mostly inhibitors; AID 588855, 2011; note: % is set by controls: 0 for no effect and ±100 for the full control effect; nearly all actives have a fitted effect of over 65% in size
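Read-out: total well GFP (ex488/em500-530) summed from mean per-cell fluorescence. Cells: HEPG2 CAGA-GFP, 1% FBS DMEM, 18 h at 37 degrees C with 500 pg/mL final TGF-beta. Unstimulated wells served as the full-inhibition control; stimulated DMSO wells = 0%.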
HepG2 tox: qHTS for Inhibitors of TGF-b: Cytotox Counterscreen | Potency, µM (titrated, usually from 46.1 µM), inactives show top-dose activity change, negative = cytotoxicity, usual class: cytotoxic | AID 588856, 2011 | hit rate 0.76% among 410,000 | HepG2 CAGA-GFP viability, ATP luminescence, 18 h
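CellTiter-Glo luminescence gave cytotoxicity after 18 hours at 37 degrees C. The cells were HepG2 CAGA-GFP in 1% FBS DMEM, stimulated with 500 pg/mL TGF-beta after compound addition. %Activity was normalised to no-cell wells (complete cell-killing) and DMSO (no toxicity), and curves were fitted and classified.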
Nrf2 activator: qHTS of Nrf2 Activators. AREc32 ARE-luciferase reporter (MCF7-derived line), luminescence, 24 h. Potency, µM (doses to about 46.1 µM), without a hit: at the highest dose activation, most hits filed as activators. hit rate 0.31% among 410,000. AID 624171, 2012; note: % of control where 0% means no effect; nearly all actives have a fitted effect of over 65% in size
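Luciferase luminescence (Steady-Glo, 30 min at room temperature) served as the read-out of ARE activation in AREc32 cells treated with compounds for 24 hr at 37 deg C.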
An asterisk follows results filed as active; ? = inconclusive; / = no result given; [ ] = remark or other dose. Sampled rows, rich in hits. Any-hit rate of the full collection: about 3.6%. Calls come from the whole dose curve; as a rule, active = well fitted curve in the direction sought with a large enough effect; inconclusive = small, poorly fitted or top-dose-only effect, or another doubt; inactive = no such curve, though single readings can be large; an effect the other way counts as inactive or inconclusive. Potency is the fitted concentration of half-maximal effect.

SMILES | A549 tox | Nrf2 inh | TGFb SMAD3 inh | HepG2 tox | Nrf2 activator
CN(C(=O)CSc1n[nH]c(-c2cccs2)n1)C1CCS(=O)(=O)C1 (configuration not stated) | 3.8% | 0.6% | 7.0% | 11.2µM* | 0.2%
CC(=O)/C=C/c1ccccc1Oc1c(F)c(F)nc(F)c1F | 8.8% | 5.7% | ? | -22.9% | 7.94µM*
COc1ccc(-n2cc(-c3ccccc3)c3c(NC4CCCC4)ncnc32)cc1 | 10.9% | / | ? | -56.3% | 0.3%
OCCN1CCN(CC/C=C2/c3ccccc3Sc3ccc(C(F)(F)F)cc32)CC1 | -16.5% | -2.1% | ? | 7.08µM* | -2.9%
NC(N)=NN=C(c1ccc(F)cc1)c1ccc(C(F)(F)F)cc1 | ? | ? | 10µM* | -109.5% | -1.7%
CC(=O)c1c(C)oc2ccc(N(C(C)=O)S(=O)(=O)c3ccc(F)cc3C)cc12 | -1.1% | ? | 2.4% | 4.4% | -0.6%
Cc1ccc2occ(CC(=O)N(Cc3ccc(Cl)cc3)Cc3ccco3)c2c1 | ? | ? | 15.8µM* | -21.4% | 10.4%
COCCOC(=O)N1CCN(/[N+]([O-])=N/Oc2ccc([N+](=O)[O-])cc2[N+](=O)[O-])CC1 | / | / | ? | -98.3% | /
O=C(/C=C/c1ccc(OC2CSC2)cc1)c1ccccc1 | 7.3% | ? | ? | 6.31µM* | ?
Cc1ccnc(N(C(=O)c2cccs2)C(=O)c2cccs2)c1 | 0.3% | 5.0% | -4.9% | -46.1% | 10µM*
CCCCN1C(C(=O)c2ccccc2)=C(OC(C)=O)c2ccccc2S1(=O)=O | ? | 8.2µM* | ? | -59.0% | -3.0%
CCOc1ccccc1/C=C/c1nc2ccccc2[nH]c1=O | -1.3% | -10.6% | 15.1% | 1.5% | 9.7%
CCNC(=O)C1(C)CCN1CCS(=O)(=O)c1ccc(C)cc1 (configuration not stated) | / | / | 1.3% | 2.8% | -0.8%
O=C(Cc1cccs1)N/N=C\c1ccc([N+](=O)[O-])s1 | -21.7% | ? | ? | -14.5% | -0.5%
CCC1CCCCN1C(=O)N[C@@H](Cc1ccccc1)C(=O)O (some centres not stated) | 2.3% | ? | -1.9% | 8.9% | -0.2%
COc1ccc(NC(=O)/C(Cl)=C(/Cl)S(=O)Cc2ccc(Cl)cc2)cn1 (configuration not stated) | 20.6µM* | ? | 2.24µM* | 2.51µM* | -2.6%[9.22 µM]
O=C(N/N=C\C=C\c1ccco1)c1cncc(Br)c1 | -2.7% | -22.6% | ? | -32.8% | 12.6µM*
COC(CNC(=O)c1c[nH]c2ccc(S(=O)(=O)N3CCOCC3)cc2c1=O)OC | -0.3% | 5.3% | -9.1% | -19.1% | -0.7%
CC1CCN(S(=O)(=O)c2ccc(C(=O)Nc3ccccc3-c3nc4ccccc4[nH]3)cc2)CC1 | -8.8% | 25.9µM* | -26.0% | -15.2% | 0.0%
COc1ccc(CN2C(=O)C(CC(=O)NC3CCCC3)CC(C(=O)N(C(C)C)C(C)C)=C2C)cc1 (configuration not stated) | / | / | -2.5% | 9.0% | -1.1%
CCCC(c1nnnn1Cc1ccc(OC)cc1)N1CCC(C(N)=O)CC1 (configuration not stated) | 2.8% | / | -16.0% | -10.1% | 0.2%
O=C(C1CCCCC1)N1CCN=C1SCc1cccc([N+](=O)[O-])c1 | -2.0% | 20.6µM* | -10.9% | -5.6% | 4.4%
CC(C)n1cc(/C=C2/NC(=O)N(c3cccc(Cl)c3)C2=O)c2ccccc21 | ? | -16.8% | -12.2% | -18.9% | 0.0%
C#CCOCCOCCOCCNc1nc(N2CCN(C(=O)CCCCCCCCCCNC(=O)[C@H]([C@@H](C)CC)n3cc(CCCCCN)nn3)CC2)nc(N2CCN(C(=O)CCCCCCCCCCNC(=O)[C@H](CO)n3cc(CCCCCN)nn3)CC2)n1 | ? | -25.0% | ? | 14.1µM* | -5.6%
Cc1ccc(S(=O)(=O)c2cnc(-c3ccccc3)[nH]c2=O)cc1 | -2.4% | 5.9% | / | / | /
SMILES | A549 tox | Nrf2 inh | TGFb SMAD3 inh | HepG2 tox | Nrf2 activator
COc1ccc(-c2csc(C(O)(c3ccccc3)C(F)(F)F)n2)cn1 (configuration not stated) | / | / | ? | -40.6% | 1.2%
CC(=O)O[C@]1(C(C)=O)CC[C@H]2[C@@H]3C[C@H](C)C4=CC(=O)CC[C@]4(C)[C@H]3CC[C@@]21C | -14.5% | 0.259µM* | 8.1% | -19.6% | 1.1%
Cc1sc2ncnc(N3CCC(C(=O)N(C)CC(=O)Nc4ccccc4Cl)CC3)c2c1C | ? | 23.1µM* | -19.5% | -65.6% | -1.8%
CSc1ccc(-c2nc3cnccn3c2Nc2ccc3c(c2)OCO3)cc1 | 12.5% | -27.5% | 5.01µM* | -35.5% | 5.4%
COc1ccc(C(CNC(=O)C(CCSC)NC(=O)c2ccccc2Cl)N2CCOCC2)cc1 (configuration not stated) | 6.1% | 17.7% | ? | -6.3% | -0.3%
O=C(Nc1cc(F)ccc1F)N1CCN(c2ccnc3cc(Cl)ccc23)CC1 | -2.1% | 16.4µM* | 2.8% | -9.4% | 2.7%
CCOc1nc(NC2CCCC2)nc(N2CCC(C)CC2)n1 | -0.7% | -21.4% | -35.4% | -5.9% | 6.6%
Nc1ccc(N2CCCCC2)cc1N1CCCCC1 | -18.1% | / | 10µM* | -28.7% | 19.2%
O=C(Nc1nc(-c2nc3ccccc3s2)cs1)c1ccc(S(=O)(=O)N2CCOCC2)cc1 | -16.3% | -3.3% | ? | -32.5% | 3.1%
O=C(O)c1cnc(-c2ccccc2)nc1Sc1ccc(Cl)cc1 | -12.8% | -16.1% | -6.7% | -17.6% | -0.3%
O=C(c1ccc(Oc2ccc([N+](=O)[O-])cc2Cl)cc1)N1CCCC1 | 11.1% | ? | -25.2% | -25.2% | 5.1%
COc1nc(OC)nc(Oc2ccc(Cl)cc2[N+](=O)[O-])n1 | -1.7% | -4.8% | 9.8% | -3.7% | 5.5%
O=C(CCc1ccccc1)Nc1ccc(S(=O)(=O)N2CCCC2)cc1 | -5.6% | -22.7% | -1.5% | -7.2% | 0.3%
CCCOc1ccc(C(=O)N2CCCC2C(=O)O)cc1 (configuration not stated) | 8.4% | -0.5% | -0.4% | -4.6% | 0.4%
